Shown is part of a subset that was picked to be rich in hits.
Dicer processing = blocks human Dicer maturation of pre-miR-21 | Q9UPY3 | cat-ELCCA pre-miR-21 Dicer processing, chemiluminescence; hits give high values | z-score at 25 µM | hit rate 6% among 47,000 | AID 1347074; in the data active = z-score above about 3, passing the limit was not always enough;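 note: plate controls were vehicle for no effect and no enzyme for full effect; higher signal means more uncleaved substrate so more Dicer inhibition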
Target sequence (Q9UPY3 whole entry, looked up): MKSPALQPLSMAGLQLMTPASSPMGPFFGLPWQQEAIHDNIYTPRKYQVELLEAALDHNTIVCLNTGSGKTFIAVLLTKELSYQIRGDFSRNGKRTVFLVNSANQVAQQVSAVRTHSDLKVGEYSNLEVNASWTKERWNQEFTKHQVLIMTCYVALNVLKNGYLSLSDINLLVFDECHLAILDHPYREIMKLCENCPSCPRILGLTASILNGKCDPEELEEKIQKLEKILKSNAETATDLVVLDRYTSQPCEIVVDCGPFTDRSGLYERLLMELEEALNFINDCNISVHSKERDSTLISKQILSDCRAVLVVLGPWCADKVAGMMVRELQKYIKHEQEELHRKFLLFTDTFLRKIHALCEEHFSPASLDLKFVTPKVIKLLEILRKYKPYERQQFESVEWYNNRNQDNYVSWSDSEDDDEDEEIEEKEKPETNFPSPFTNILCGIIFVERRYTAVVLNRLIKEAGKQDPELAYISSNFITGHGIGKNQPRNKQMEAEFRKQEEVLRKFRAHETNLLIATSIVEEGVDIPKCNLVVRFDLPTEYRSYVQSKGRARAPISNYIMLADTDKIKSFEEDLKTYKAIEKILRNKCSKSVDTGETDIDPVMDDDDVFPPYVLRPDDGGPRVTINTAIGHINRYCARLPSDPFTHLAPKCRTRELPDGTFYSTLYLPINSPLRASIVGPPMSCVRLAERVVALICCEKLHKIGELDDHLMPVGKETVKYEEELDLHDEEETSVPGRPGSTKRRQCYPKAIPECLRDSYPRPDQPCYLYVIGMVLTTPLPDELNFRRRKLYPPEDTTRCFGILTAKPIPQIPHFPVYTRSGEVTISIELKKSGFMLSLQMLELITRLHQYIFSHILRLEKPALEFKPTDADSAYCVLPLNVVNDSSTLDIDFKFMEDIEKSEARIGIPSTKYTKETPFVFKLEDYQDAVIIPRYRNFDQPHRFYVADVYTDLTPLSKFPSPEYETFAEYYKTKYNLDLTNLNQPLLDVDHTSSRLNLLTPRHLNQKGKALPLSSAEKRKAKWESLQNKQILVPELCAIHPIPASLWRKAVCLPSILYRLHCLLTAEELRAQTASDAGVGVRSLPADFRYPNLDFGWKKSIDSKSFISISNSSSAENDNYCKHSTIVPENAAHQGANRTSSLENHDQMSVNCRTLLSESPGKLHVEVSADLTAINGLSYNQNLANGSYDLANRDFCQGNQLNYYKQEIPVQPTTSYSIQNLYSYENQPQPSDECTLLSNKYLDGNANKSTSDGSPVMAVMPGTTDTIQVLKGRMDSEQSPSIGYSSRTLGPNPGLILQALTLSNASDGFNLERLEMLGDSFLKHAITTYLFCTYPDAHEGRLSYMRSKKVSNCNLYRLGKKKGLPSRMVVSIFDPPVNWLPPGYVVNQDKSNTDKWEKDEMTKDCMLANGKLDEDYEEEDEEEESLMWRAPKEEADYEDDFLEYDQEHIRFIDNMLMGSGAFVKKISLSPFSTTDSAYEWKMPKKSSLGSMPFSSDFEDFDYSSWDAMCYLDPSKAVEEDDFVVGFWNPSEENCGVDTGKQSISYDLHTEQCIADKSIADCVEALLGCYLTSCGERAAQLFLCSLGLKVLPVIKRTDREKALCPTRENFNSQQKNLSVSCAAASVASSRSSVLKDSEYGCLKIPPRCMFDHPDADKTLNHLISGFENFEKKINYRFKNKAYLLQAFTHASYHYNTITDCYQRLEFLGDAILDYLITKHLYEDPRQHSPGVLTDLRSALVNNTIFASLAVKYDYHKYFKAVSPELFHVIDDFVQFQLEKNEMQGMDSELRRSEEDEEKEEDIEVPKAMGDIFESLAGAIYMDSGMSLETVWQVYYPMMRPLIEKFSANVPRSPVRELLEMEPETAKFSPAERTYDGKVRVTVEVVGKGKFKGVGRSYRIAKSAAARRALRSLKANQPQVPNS
The depositor's hits bear a star.

SMILES	Dicer processing
CCN1C(=O)C2(/C(=C(/O)c3ccc(OC)c(C)c3)C(=O)C(=O)N2CCN(C)C)c2ccccc21 (configuration not stated)	-4
CCOc1ccc(Nc2cc(C)nc3ccc(OC)cc23)cc1	2.9
CN(C)c1ccc(/C=C2\C(=O)ON=C2c2ccccc2)cc1C#N	0.5
CC(C)(C)c1ccc(N2C(=O)c3cc(Cl)c(Cl)cc3C2=O)cc1	0.77
CCc1ccc(C2c3c(oc4ccccc4c3=O)C(=O)N2c2ccccn2)cc1 (configuration not stated)	2
CCOC(=O)C(NC(=O)c1ccccc1Cl)(Nc1ccccn1)C(F)(F)F (configuration not stated)	3.4*
C(=N\Nc1nc2ccccc2s1)/c1cccs1	-0.23
COc1ccc(-c2cc3ncc(C(=O)c4cc(C)ccc4O)cn3n2)cc1	-0.28
CCN(CC)CC#Cc1cccc(C)c1	5*
COc1ccc(-c2cc(OC(=O)c3cccs3)c3c(C)oc(C)c3c(=O)c2)cc1	4.3*
COc1cccc(-n2c(N)c(C#N)c3ccc([N+](=O)[O-])cc3c2=O)c1	-0.03
Cc1ccc(-n2c(C(C)(C)C)cs/c2=N/c2ccccn2)cc1C	1.5
Cc1onc(-c2ccccc2Cl)c1NC(=O)Nc1c(-c2ccccc2Cl)noc1C	0.16
CC(=O)OC[C@H]1O[C@@H](N2CCCCC2)[C@H](OC(C)=O)[C@@H](OC(C)=O)[C@@H]1OC(C)=O	0.82
CC(C)Cc1ccc(C2=Nn3c(nnc3-c3cccs3)SC2C)cc1 (configuration not stated)	0.57
c1ccc(CSc2nnnn2-c2ccccc2)cc1	-1.3
COc1ccc(-c2cc(NC(=O)Nc3ccccc3C#N)n(-c3ccc(Cl)c(Cl)c3)n2)cc1	0.48
Cc1ccc(N2C(=O)C3CCC(C)CC3C2=O)cc1 (configuration not stated)	0.19
Cc1ccc2nc(-c3cccc4ccccc34)[nH]c2c1	0.27
CS(=O)(=O)N(CC(=O)N1CCc2ccccc2C1)c1cccc2ccccc12	1.7
COC(=O)Cn1c(=O)oc2ccc(C)cc21	3.7*
COc1ccc(OC/C(N)=N/C(=S)Nc2ccc(Cl)cc2)cc1	-0.45
O=S(=O)(Nc1cccc(-c2cn3ccccc3n2)c1)c1ccc(Br)cc1	4.4*
COc1ccc(C(=O)CSc2n[nH]c(-c3ccco3)n2)cc1C	5.6*
O=C1Nc2ccc(Cl)cc2C(c2ccccc2)=Nc2ccccc21	-1.2
SMILES	Dicer processing
Cn1cc(Br)c(NC(=O)/C=C\C(=O)O)n1	-1.8
S=c1[nH]nc(CSCc2cccc3ccccc23)n1C1CCCCC1	3.6*
CCOC(=O)c1c(C)n(-c2ccccc2)c2ccc(OC(C)=O)cc12	1.4
CCNC(=S)N/N=C/c1cc(OC)c(OC)c(OC)c1	1.6
COc1cc2ncnc(SCC(=O)NN)c2cc1OC	2.2
CC1(C)COC(c2ccccc2COC(=O)c2ccc(C(C)(C)C)cc2)=N1	-0.15
Nc1nnc(Sc2c(-c3ccccc3)c3ccc(Cl)cc3[nH]c2=O)s1	-4
O=S(=O)(c1ccc2c(c1)CCO2)N1CCC2(CC1)OCCO2	-1
COc1cc(C2C(C(=O)OC3CCCCC3)=C(C)NC3=C2C(=O)CC(C)(C)C3)ccc1O (configuration not stated)	0.6
O=C(CSC1=NCCS1)Nc1nccs1	4*
CC(=O)Oc1ccccc1/C(=C/C=C(c1ccccc1)c1ccccc1)N1CCOCC1	4.3*
CCOc1ccc2c(c1)C(C)=CC(C)(C)N2S(=O)(=O)c1ccc(Cl)cc1	0.79
Cc1cc(NNC(=O)Nc2cccc(Cl)c2)nc2c1c(C)nn2C	0.59
CCOC(=O)N/N=C(\C)c1cccc([N+](=O)[O-])c1	-0.86
COc1ccc(-c2nc3n(n2)C(c2cccnc2)C2=C(CC(C)(C)CC2=O)N3)cc1 (configuration not stated)	0.36
O=[N+]([O-])c1cnc(Sc2n[nH]c(-c3ccccc3)n2)s1	-2.8
C/C(=N\N=C(/C)c1ccc(O)cc1)c1ccc(O)cc1	-1.1
CCOC(=O)C(NC(=O)c1ccco1)(Nc1ccccn1)C(F)(F)F (configuration not stated)	1.7
Cc1nc2c(C)cccc2c2c1CCN2c1ccccc1F	3.2*
COc1ccc(C=NCCc2cccs2)c(O)c1	2.3
CCN1c2cc(NC(C)=O)ccc2C(C)CC1(C)C (configuration not stated)	-3.2
Cc1c(CNC(=O)c2nn3c(c2Cl)NC(c2cccs2)CC3C(F)(F)F)cnn1C (configuration not stated)	1.2
CSc1nc2ccccc2n1CCOc1ccccc1	-1.9
COc1ccc(Br)cc1COC(=O)C1c2ccccc2Oc2ccccc21	-0.65
Cc1ccc2nc(SCc3nc(-c4ccc(Br)cc4)no3)[nH]c2c1	0.97
SMILES	Dicer processing
COc1cc(CN2CCN(Cc3ccco3)CC2)cc(OC)c1	0.39
Cc1nn(-c2ccccc2)cc1/C=N/n1c(SCC(=O)c2ccccc2)nnc1-c1ccncc1	-1.1
O=S(=O)(CS(=O)(=O)Oc1cccc(Br)c1)Oc1cccc(Br)c1	0.33
O=C(c1ccc([N+](=O)[O-])cc1)c1ccc2c(c1)CCC2	3.6*
CCOc1ccc(S(=O)(=O)n2nnc3ccccc32)c2ccccc12	-0.26
CCN(CC)c1ccc(CNc2nc3ccccc3n2C(C)C)cc1	0.35
CSc1ccc([N+](=O)[O-])cc1C(C)=O	-0.35
O=c1nc2n(-c3ccc([N+](=O)[O-])cc3)nc(-c3ccc(Cl)cc3Cl)n2nc1Cc1ccc(Cl)cc1	0.99
Oc1ccccc1/C=N/Nc1nnc2c(n1)[nH]c1ccccc12	3.4*
CCn1c(Sc2c(C)c3cc4c(cc3[nH]c2=O)OCO4)nnc1-c1ccccc1	0.83
Cc1ccc(F)cc1NC(=O)Nc1cc(C(C)(C)C)on1	0.14
COC(=O)C1=C(C)NC2=C(C(=O)CC(C)(C)C2)C1c1ccc(OCc2ccccc2)c(OC)c1 (configuration not stated)	-0.7
CCC(Oc1ccccc1)C(=O)Nc1nc2c(s1)C(=O)CC(C)(C)C2 (configuration not stated)	-1.8
CSc1nnc2c(n1)OC(C)=Nc1ccccc1-2	0.37
Fc1ccccc1NC(=S)N/N=C/c1cccc2ccccc12	3.4*
CN=C(Nc1ccc(C)cc1C)SC	0.13
Nc1ccccc1NC(=S)Nc1ccccc1C(F)(F)F	1.8

Compound activity deposited in PubChem BioAssay by Center for Chemical Genomics, University of Michigan.
